# Assay results reported in PubChem BioAssay AID488815 (Broad Institute, 2010).
# Potency and affinity values are given separately. Inconclusive results are not listed. Values without a mark were called inactive. How the calls were made is not given here.
# Biological target: CAAX prenyl protease 1 (Saccharomyces cerevisiae (strain ATCC 204508 / S288c)) (UniProt P47154)
# Assay: yeast CAAX protease Ste24 inhibition – biochemical, S. cerevisiae, plate reader, cherry-pick, dose response (AID 488815);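 further: 0% = neutral control wells and -100% = no enzyme wells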
# Settings: series mostly up to 10 µM; activity change, negative = inhibition: at the top concentration
# CAAX prenyl protease 1 (Saccharomyces cerevisiae (strain ATCC 204508 / S288c)), sequence (P47154 whole entry, looked up): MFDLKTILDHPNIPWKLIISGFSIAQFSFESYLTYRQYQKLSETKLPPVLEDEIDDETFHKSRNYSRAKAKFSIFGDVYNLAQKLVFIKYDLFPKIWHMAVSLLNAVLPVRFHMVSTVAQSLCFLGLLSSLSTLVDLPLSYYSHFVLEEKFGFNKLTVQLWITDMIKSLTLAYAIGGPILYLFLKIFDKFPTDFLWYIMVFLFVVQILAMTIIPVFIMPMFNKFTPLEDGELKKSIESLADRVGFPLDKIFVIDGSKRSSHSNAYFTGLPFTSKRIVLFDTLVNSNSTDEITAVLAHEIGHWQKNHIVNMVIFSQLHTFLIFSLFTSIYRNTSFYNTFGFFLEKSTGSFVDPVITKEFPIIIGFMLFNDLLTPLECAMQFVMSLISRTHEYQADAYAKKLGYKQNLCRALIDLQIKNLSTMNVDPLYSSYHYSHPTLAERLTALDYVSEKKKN
row,Compound,"activity change, negative = inhibition [%]"
1,COc1cccc(-c2cc(C(F)(F)F)n3ncc(S(=O)(=O)c4ccccc4)c3n2)c1,9.25
2,CCCCOc1ccc(Cc2c(COCC)[nH]c(=S)[nH]c2=O)cc1,40.5
3,COc1ccc(-c2cc(C(=O)NCCCN3CCCC3=O)c3ccccc3n2)cc1,49.3
4,CCCC(=O)N1CCN(c2ccc(NC(=O)c3cc4ccccc4o3)cc2Cl)CC1,18.2
5,CC(=O)N[C@@H](C)c1nc2ccccc2n1CCCN1CCN(c2nc(-c3ccc(C)cc3)cs2)CC1,-6
6,CCN(CC)c1ccc(C(=O)c2ccccc2C(=O)O)c(O)c1,13
7,O=C1CN(C(=O)NCC(=O)N2CCCC2)c2ccccc2N1,10
8,Cc1ccc(NC(=O)CCc2ccc(S(=O)(=O)NC3CCCCC3)cc2)cc1,36.8
9,CN1CCN(Cc2c(C(=O)N/N=C/c3cccc(Br)c3)nnn2-c2nonc2N)CC1,13.2
10,COc1cccc(-c2csc(N3CCN(C(=O)NC45CC6CC(CC(C6)C4)C5)CC3)n2)c1,21.3
11,O=C1CCN(Cc2ccccc2)CCN1[C@H](CSc1ccccc1)Cc1ccccc1,24.5
12,CCN(Cc1ccccc1)S(=O)(=O)c1ccc(C(=O)N(CCCN(C)C)c2nc3c(C)c(C)ccc3s2)cc1,-16.7
13,CCn1c(COc2cccc(C)c2)nnc1SCC(=O)NC1CCCC1,18.5
14,CCO[C@@H]1OC(C(=O)N2CCN(Cc3ccccc3)CC2)=C[C@H](c2ccccc2)[C@H]1CCCO,20.8
15,Cc1cccc(NS(=O)(=O)c2ccc(C)c(C(=O)OCC(=O)Nc3cc(C)on3)c2)c1,6.86
16,CC(C)c1cccc(OCC(=O)Nc2ccc(S(=O)(=O)Nc3ccccn3)cc2)c1,-3.69
17,CCn1cc(/C=C(\NC(=O)c2ccccc2F)C(=O)N2CCOCC2)c2ccccc21,26
18,COc1ccc(C(=O)/C=C/c2ccc(OC)cc2OC)c(O)c1,22.4
19,COc1cccc(C2CC(c3ccc(Br)cc3)=NN2C(=O)c2ccncc2)c1OC (stereo not given),6.74
20,COc1ccc(CN2CCN(C(c3ccc(F)cc3)c3ccc(F)cc3)CC2)c(OC)c1OC,18.6

row,Compound,"activity change, negative = inhibition [%]"
1,Cc1nc(N2CCCCC2)c2c(C)c(C(=O)Nc3ccccc3C(F)(F)F)sc2n1,-7.43
2,CCOc1ccc(NC(=O)CCSc2ccc(C)cc2)cc1,39.6
3,O=C(CCNC(=O)N1CC(=O)Nc2ccccc21)NCCc1cccc(F)c1,28.2
4,Cc1ccc(S(=O)(=O)CC(=O)N2CCN(c3ccccc3F)CC2)cc1,21.3
5,CSc1ccc(C(=O)C2CCCN(C(=O)c3cccnc3SC)C2)cc1 (stereo not given),16.5
6,O=C(Nc1ccc(S(=O)(=O)Nc2ccccc2)cc1)C1COc2ccccc2O1 (stereo not given),6.01
7,Cc1cccc(N2C(=O)c3cccc4c(N5CCCCC5)c([N+](=O)[O-])cc(c34)C2=O)c1C,24.1
8,CC1(c2ccc(OCC#N)cc2)C=C(c2ccc(OCC#N)cc2)n2nc(C(F)(F)F)nc2N1 (stereo not given),-3.89
9,Cc1ccc(NS(=O)(=O)c2ccc(NC(=O)N3CCCCC3)cc2)cc1,1.82
10,CC(C)NCC(O)COCCOc1ccc(Br)cc1 (stereo not given),35.7
11,CC(=O)N1c2ccc([N+](=O)[O-])cc2NC(=O)CC1C (stereo not given),3.56
12,CCSCCOC(=O)C1=C(C)NC(=O)NC1c1ccccc1 (stereo not given),21.6
13,Cc1cc(N)c2cc(NC(=O)/C=C/c3ccccc3Cl)ccc2n1,-21.1
14,O=C(CCNS(=O)(=O)c1ccc2[nH]c(=O)oc2c1)NCc1ccccc1,8.12
15,CN(C(=O)c1ccc2c(c1)SC1=NS(=O)(=O)CCN12)C(c1ccccc1)c1ccccc1,2.89
16,Cc1cc(-c2ccccc2)n2nc(C)c(C#N)c2n1,-15.7
17,Cc1ccc(S(=O)(=O)c2cn(C)c3cc(N4CCOCC4)c(F)cc3c2=O)cc1,-85.1
18,CC(C)C[C@H](NC(=O)c1nc[nH]c1C(=O)N1CCNCC1)C(=O)OCc1ccccc1,22.1
19,CCOC(=O)c1cc(-c2ccccc2)sc1NC(=O)C(C)Sc1nnnn1C (stereo not given),40.8
20,CC1CCN(C(=O)c2cc3nc(-c4ccccc4)cc(-c4ccccc4)n3n2)CC1,6.23
